The source of these data is PubChem BioAssay (EPA / NIEHS).

Inconclusive results are not listed. The source made the active and inactive calls. Rule for the calls: active = hit-call score of the fitted dose curve at least 0.9, where 1 is the maximum; inconclusive = response in the unintended direction; inactive = score below 0.9.

This test relates to Sodium/Iodide Symporter (NIS), SLC5A5 (gene 6528). Nature of the test: CPHEA_Stoker_NIS_Inhibition_RAIU: CPHEA's Radioactive Iodide Uptake (RAIU) Assay for Sodium/Iodide Symporter (NIS) Inhibition, Stoker and Laws Labs (AID 2283841). As to the method:
CPHEA_Stoker_NIS is a cell-based, single-readout assay that uses hNIS-HEK293T-EPA, a novel human kidney cell line expressing human NIS, with measurements taken at 2 hours after chemical dosing in a 96-well plate. This radioactive iodide uptake (RAIU) assay is used to identify inhibitors of NIS-mediated iodide uptake. A parallel cytoxicity assay (Cell Titer Glo, Promega) was also run in the same cell line.CPHEA_Stoker_NIS_Inhibition_RAIU is one of 2 assay components measured from the CPHEA_Stoker_NIS assay. It is designed to make measurements of radioactive substrate uptake to understand transporter function, as detected with 125-i signals by MicroBeta radioactivity plate reader technology.Data from the assay component CPHEA_Stoker_NIS_Inhibition_RAIU was analyzed at the endpoint, CPHEA_Stoker_NIS_Inhibition_RAIU, in the positive analysis fitting direction relative to DMSO as the negative control and baseline of activity. Measures of radioactive substrate uptake for loss-of-signal activity can be used to understand the effects on transporter function at the pathway level as they relate to the sodium-iodide symporter, gene SLC5A5. To generalize the intended target to other relatable targets, this assay endpoint is annotated to the transporter intended target family, where the subfamily is sodium-iodide symporter (NIS).
hNIS-HEK293T-EPA cells were seeded with a MultiFlo FX dispenser (BioTek, Winooski, VT) into ScintiPlate-96 microplates (Perkin Elmer, Waltham, MA) at a density of 4.0x10^4 cells per well in 200uL growth media and incubated for 40 hours before experimentation. On day of the assay, carrier-free 125I (Perkin-Elmer, Waltham, MA; specific activity: 17.4Ci/mg) was diluted with Hanks' balanced salt solution (Sigma, St. Louis, MO) supplemented with 10mM HEPES (uptake buffer; pH 7.4) at 5uCi/mL (288pg 125I/mL uptake buffer; 2.30nM). The assay was initiated by washing cells twice with 200uL uptake buffer using a 96-well Tecan HydroSpeed plate washer (Tecan, Mannedorf, Switzerland). Uptake buffer (59.7uL) was then added back to each well. Chemical samples (350nL at 200X) were administered using the HDR tool as previously described to achieve a 1X chemical/0.5% final DMSO concentration with subsequent addition of 10uL of 125I dilution (final [125I]: 329pM; 2.88pg/well) for a final reaction volume of 70uL/well. Cells were incubated at room temperature for 2 hours and then washed twice with 200uL ice cold uptake buffer. All uptake buffer was aspirated from wells, plates were sealed, and read on a MicroBeta2 plate reader (Perkin Elmer, Waltham, MA) using a detection protocol to measure CPM corresponding to intracellular 125I concentration. Each chemical concentration (0.001, 0.01, 0.1, 1.0, 10, and 100uM) was assayed in triplicate with three independent biological replicate plates (3 sequential cell passages). Additionally, a concentration response of NaClO4 (0.001, 0.01, 0.1, 1.0, 10, and 100uM) served as a positive control inhibition curve on each RAIU assay plate. DMSO control wells were assayed on each plate as a measure of maximum iodide uptake for normalization and determination of intra- and inter-assay variation. (Toxicol In Vitro, 2017, 40:66-78).
Take `Nc1c(Cl)c(Cl)nc(C(=O)O)c1Cl`: the result was inactive.
Take `CC(C)Oc1cccc(NC(=O)c2ccccc2C(F)(F)F)c1`: the outcome was inactive.
Usually AC50 stands for the concentration at which the activity in the assay is half-maximal. `CO/N=C(/C1=NOCCO1)c1ccccc1Oc1ncnc(Oc2ccccc2Cl)c1F`: the AC50 is 9.92 µM (active).
In the case of `CSC(=O)c1c(C(F)F)nc(C(F)(F)F)c(C(=O)SC)c1CC(C)C`, the result was inactive.
Turning to `CC(C)N1C(=O)N(c2ccccc2)CSC1=NC(C)(C)C`, the AC50 was 27.8 µM (active).
Regarding `CC1(C)C(C=C(Cl)Cl)C1C(=O)OC(C#N)c1cccc(Oc2ccccc2)c1` (stereo unspecified), the outcome was inactive.
The same measure, in the same setting: under `CC1(C)CON(Cc2ccccc2Cl)C1=O` stands “inactive”.
For `O=C1C2CC=CCC2C(=O)N1SC(Cl)(Cl)Cl` (stereo unspecified), the AC50 is 36 µM (active).
Turning to `COP(=S)(OC)SCn1nnc2ccccc2c1=O`, the result was inactive.
Regarding `C=CCOC(=O)C(C)(C)OC(=O)c1cc(-n2c(=O)cc(C(F)(F)F)n(C)c2=O)ccc1Cl`, the outcome was inactive.
Same read-out and setting: under `N#Cc1c[nH]cc1-c1cccc2c1OC(F)(F)O2` stands “inactive”.
For the compound `CCOc1cc(C(C)(C)C)ccc1C1COC(c2c(F)cccc2F)=N1` (stereo unspecified), the AC50 was 1.21 µM (active).
As to `COP(=S)(OC)Oc1ccc([N+](=O)[O-])c(C)c1`, the result was inactive.
As for `CCNP(=S)(OC)O/C(C)=C/C(=O)OC(C)C` (stereo unspecified), the outcome was inactive.
Regarding `CCOC(=O)C(C)OC(=O)c1cc(Oc2ccc(C(F)(F)F)cc2Cl)ccc1[N+](=O)[O-]` (stereo unspecified), the outcome was inactive.
As to `CCOP(=O)(OCC)Oc1nc(Cl)c(Cl)cc1Cl`, the result was inactive.
On to `O=C(Nc1ccccc1-c1ccc(Cl)cc1)c1cccnc1Cl`, for which the outcome was inactive.
Regarding `C=C(C)CN(CC)c1c([N+](=O)[O-])cc(C(F)(F)F)cc1[N+](=O)[O-]`, the AC50 is 5.45 µM (active).
Same read-out and setting: under `COc1ccc(-c2ccccc2)cc1NNC(=O)OC(C)C` stands 50 µM (active).
For the compound `Clc1cccc(C(Cl)(Cl)Cl)n1`, the outcome was inactive.
For the compound `CCN(CC)c1nc(C)cc(OP(=S)(OC)OC)n1`, the outcome was inactive.
With `CCOP(=S)(OCC)Oc1nc(Cl)n(C(C)C)n1`, the result was inactive.
In the case of `CCCCC(O)(Cn1cncn1)c1ccc(Cl)cc1Cl` (stereo unspecified), the result was inactive.
On to `CC(C)=CC1C(C(=O)OCc2coc(Cc3ccccc3)c2)C1(C)C` (stereo unspecified), for which the result was inactive.
In the case of `OC(c1ccc(Cl)cc1)(c1ccc(Cl)cc1)C(Cl)(Cl)Cl`, the AC50 was 30.2 µM (active).
As for `CCN(CC)C(=O)C(C)Oc1cccc2ccccc12` (stereo unspecified), the outcome was inactive.
The same measure, in the same setting: the result for `COC(=O)c1c(C(F)F)nc(C(F)(F)F)c(C2=NCCS2)c1CC(C)C` reads “inactive”.
`CC1(C)C(C(=O)OC(C#N)c2cccc(Oc3ccccc3)c2)C1(C)C` (stereo unspecified): the outcome was inactive.
As for `Cc1ccc(N=CN(C)C=Nc2ccc(C)cc2C)c(C)c1`, the outcome was inactive.
Take `CCOc1nc(F)cc2nc(S(=O)(=O)Nc3c(Cl)cccc3Cl)nn12`: the result was inactive.
Same read-out and setting: the result for `CCCCOCN(C(=O)CCl)c1c(CC)cccc1CC` reads “inactive”.
